Experimental data from PubChem BioAssay AID720513 (Broad Institute, 2013).
Hit rate of the full screen: of about 2,100 compounds, about 480 (23%) were called active. Another 5% or so got no clear call; they are omitted.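 Rule for the calls: active = fitted curve reaches 40% activation at or below the top valid concentration, in every replicate test; inconclusive = replicate tests disagree on the call; inactive = the rest, including activity in the opposite direction.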 A selection follows. Potency and affinity values are given separately.

Experiment: PGC1a acetylation increase, cellular AlphaLISA – cell-based, cherry-picked samples, set 6, dose response (AID 720513);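 note: cells made to overexpress flag tagged PGC1a plus GCN5 acetyltransferase by viral infection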
Settings: U2OS PGC1a acetylation AlphaLISA, overnight, 0 = neutral, -100 = inhibitor control; series mostly up to 19.5 µM; activation (acetylation increase): at the top concentration

Activation (acetylation increase), inactive:
C[C@@H]1CCCCO[C@H](CN(C)Cc2ccc3c(c2)OCO3)[C@@H](C)CN([C@@H](C)CO)C(=O)c2cc(NC(=O)Nc3ccc(C(F)(F)F)cc3)ccc2O1 -94.8%
O=C(NCc1ccccc1)C1Cc2c(-c3ccc4c(c3)OCO4)ccnc2O1 (stereo not drawn) 55.9%
CC(=O)c1cccc(-c2ccnc3c2CC(C(=O)NCC2CC2)O3)c1 (stereo not drawn) 19.7%
CC(=O)c1cccc(-c2ccnc3c2CC(C(=O)Nc2ccc4c(c2)OCO4)O3)c1 (stereo not drawn) 20.9%
O=C(CSc1nnc(-c2ccncc2)n1-c1ccc(Cl)cc1)NCc1cccs1 25.8%
COc1ccc(-c2[nH]ncc2-c2ccc3c(c2)OCCO3)c(O)c1 -17.4%
Cn1nc(C(=O)N2CCCCC2)c2c1-c1ccccc1S(=O)(=O)C2 13.5%
CC(C)(C)c1ccc(-n2nc(C#N)c(Cl)cc2=O)cc1 -111%
Cc1cc(-c2c(C)[nH]n(-c3ccc(Cl)cc3)c2=O)n(-c2ccccc2)n1 21.5%
COc1ccc(CN(C)C[C@@H]2OCCCC[C@@H](C)Oc3ccc(NS(C)(=O)=O)cc3C(=O)N([C@H](C)CO)C[C@@H]2C)cc1 15.2% [at 21 µM]
CC(C)(C)NS(=O)(=O)c1ccc(-c2csnn2)s1 -32.1%
CC(C)CC#Cc1ccc2c(c1)O[C@H](CN(C)C)[C@@H](C)CN([C@H](C)CO)S2(=O)=O 23.4%
CCC1(CC)Cc2ccccc2-c2nc(CN(C)C)[nH]c(=O)c21 -10.6%
CC(=O)c1ccc(N2CCN(S(=O)(=O)c3csc(C(N)=O)c3)CC2)cc1 22.3%
COc1cc(C(C)=O)ccc1OCC(O)CN1CCN(c2ccc(C)c(C)c2)CC1 (stereo not drawn) 15.2%
COc1ccc(CN(C)C[C@H]2Oc3ccc(NC(=O)Cc4cn(C)c5ccccc45)cc3CC(=O)N([C@@H](C)CO)C[C@@H]2C)cc1 6.37%
COc1ccc(-c2cnc3c(c2)C(=O)N([C@H](C)CO)C[C@H](C)[C@@H](CN(C)C(=O)C2CCC2)O3)cc1 -32%
C[C@@H]1CN([C@H](C)CO)C(=O)c2cc(-c3ccccc3)cnc2O[C@@H]1CN(C)C(=O)Cc1ccccc1 11.2%
COc1ccc(-c2cnc3c(c2)C(=O)N([C@H](C)CO)C[C@H](C)[C@@H](CN(C)C(=O)C2CC2)O3)cc1 -29.3%
C[C@@H]1CN([C@H](C)CO)C(=O)CCCn2cc(nn2)CO[C@@H]1CN(C)C(=O)OCc1ccccc1 0.754%
CCCCC(C(=O)O)C(C)CC(=O)Nc1nncs1 (stereo not drawn) 9.62%
C[C@@H]1CN([C@@H](C)CO)C(=O)c2cc(C3=CCCC3)cnc2O[C@H]1CN(C)C(=O)Nc1cccc(F)c1 29%
CCOc1ccc(CN2CCNC(=O)C2CC(=O)NCc2ccccn2)cc1 (stereo not drawn) 10.1%
